# Pf Dd2 growth = P. falciparum Dd2 growth inhibition | AID 1159554 | activity change, % at 10 µM | SYBR Green, 72 h; active compounds read low | actives 2.3% (n = 94,000); in the data active = activity change below about -80%; inconclusive = no clear call, values can overlap the other calls
# C diff HTS = inhibitors of Clostridium difficile growth; actives 0.25% (n = 86,000); AID 1259249; growth activity, negative = inhibition, % at 16 µg/mL (by protocol); Clostridium difficile clinical isolate growth, OD600, 24 h; active compounds read low;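 active = mean growth activity at or below -80% and every replicate also at or below -80%; inconclusive = mean at or below -80% but some replicate above -80%; inactive = mean growth activity above -80%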;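 also: 0% = DMSO wells and -100% = levofloxacin 16 µg/mL wells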
# T cruzi growth-1 = inhibitors of T. cruzi proliferation | T. cruzi beta-gal in NIH3T3, GalScreen luminescence, 90 h | inhibition, % at 8.34 µM | actives 5.9% (n = 77,000) | AID 624255;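 active = mean inhibition above about 93%, with at least 55% of replicates each passing it, limit read from the data, passing the limit was not always enough; inconclusive = only one of those two conditions holds; inactive = neither condition holds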
# T cruzi growth-2 = inhibitors of T. cruzi proliferation; inhibition, % at 8.35 µM; shares compounds with T cruzi growth-1; T. cruzi beta-gal in NIH3T3, GalScreen luminescence, 90 h; actives 72% (n = 5,600); AID 651739;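 active = mean replicate inhibition above about 95% and at least 55% of replicates individually reaching it, limit read from the data; inconclusive = only one of the two criteria is met; inactive = neither criterion is met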
# T cruzi growth-3 = inhibitors of T. cruzi proliferation; inhibition, % at 2.09 µM; AID 651740; shares compounds with T cruzi growth-1; T. cruzi beta-gal in NIH3T3, GalScreen luminescence, 90 h; actives 21% (n = 5,600);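 active = mean inhibition above about 95%, with at least 55% of replicates also reaching it, limit read from the data; inconclusive = meets just one of the two conditions; inactive = meets neither condition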;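 also: plate controls were neutral control median for no effect and positive control median for full effect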
# 3T3 cytotox = kills mouse NIH/3T3 fibroblasts; actives 14% (n = 5,600); NIH/3T3 viability, CellTiter-Glo ATP luminescence, 90 h; cytotoxicity (signal decrease), % at 8.35 µM; AID 651742; shares compounds with T cruzi growth-1;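 active = mean signal decrease across replicates above about 35% based on untreated-well scatter, with enough replicates individually passing, limit read from the data; inconclusive = no rule stated though some were filed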;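 also: 0% = median of neutral control wells and 100% = median of positive control wells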
# NIH3T3 tox 2 = cytotoxicity in mouse NIH/3T3 fibroblasts. actives 56% (n = 5,600). shares compounds with T cruzi growth-1. NIH/3T3 viability, CellTiter-Glo ATP luminescence, 90 h. inhibition, % at 24.9 µM;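 active = mean loss of cell viability signal at or above a set limit, and enough replicates individually reaching it; inconclusive = meets only the mean limit or only the replicate share; inactive = meets neither condition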;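 also: 0% = median of neutral control wells and 100% = median of positive control wells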
# Starred values were filed as active, the others as inactive; ? = inconclusive; nt = no result given. In the library only some 6.7% were active in any assay of this set; here they are far more common.
SMILES,Pf Dd2 growth,C diff HTS,T cruzi growth-1,T cruzi growth-2,T cruzi growth-3,3T3 cytotox,NIH3T3 tox 2
C[C@H]1CCCCO[C@@H](CN(C)C(=O)Nc2ccccc2)[C@@H](C)CN([C@@H](C)CO)C(=O)c2cc(NS(=O)(=O)c3ccc(Cl)cc3)ccc2O1,-70,10,114*,108*,39,-18,-37
C[C@H]1CCCCO[C@@H](CN(C)Cc2ccc3c(c2)OCO3)[C@@H](C)CN([C@@H](C)CO)C(=O)c2cc(NC(=O)Cc3ccccc3)ccc2O1,-83*,-3,109,nt,nt,nt,nt
CCCNC(=O)N[C@@H]1C=C[C@@H](CC(=O)NC2CCCCC2)O[C@H]1CO,24,nt,-44,nt,nt,nt,nt
C[C@@H]1CN([C@@H](C)CO)S(=O)(=O)c2ccc(-c3ccccc3)cc2O[C@@H]1CN(C)Cc1ccncc1,-24,nt,31,nt,nt,nt,nt
C[C@H](CO)N1C[C@H](C)[C@H](CN(C)Cc2ccc(C(F)(F)F)cc2)Oc2ccc(NC(=O)CCN3CCOCC3)cc2CC1=O,-2,5,?,-42,19,-5,3
C[C@H]1CN([C@@H](C)CO)S(=O)(=O)c2ccc(C#Cc3ccccc3F)cc2O[C@H]1CN(C)CC1CC1,-64,12,100,nt,nt,nt,nt
CCCC#Cc1cnc2c(c1)C(=O)N([C@H](C)CO)C[C@@H](C)[C@@H](CN(C)Cc1ccc(F)cc1)O2,-26,6,62,nt,nt,nt,nt
O=C(Nc1ccc(F)cc1)N1CCCCN2[C@H](C1)[C@H](c1ccc(C#CC3CC3)cc1)[C@@H]2CO,-47,43,122*,100*,34,26,23
C[C@H]1CN([C@@H](C)CO)S(=O)(=O)c2ccc(/C=C/c3ccccc3)cc2O[C@@H]1CN(C)C(=O)c1ccc2c(c1)OCO2,-63,2,118*,104*,61,30,38*
C[C@@H]1CCCCO[C@@H](CN(C)C(=O)Nc2ccc3c(c2)OCO3)[C@@H](C)CN([C@@H](C)CO)C(=O)c2cc(NC(=O)CCCN(C)C)ccc2O1,-3,-2,nt,nt,nt,nt,nt
O=C(Nc1cccc(F)c1)N1CCCCN2[C@H](C1)[C@H](c1ccc(-c3ccncc3)cc1)[C@@H]2CO,-20,-1,76,nt,nt,nt,nt
CC=Cc1ccc2n(c1=O)C[C@@H]1[C@@H](CO)[C@H](C(=O)NCCC)N(C(=O)c3cccnc3)[C@H]21 (mixture of isomers),17,-7,nt,nt,nt,nt,nt
O=C(Nc1cccc(F)c1)N1CCCCN2[C@H](CO)[C@H](c3ccc(-c4ccncc4)cc3)[C@@H]2C1,-23,2,108*,100*,38,7,8
Cc1noc(C)c1S(=O)(=O)Nc1ccc2c(c1)C(=O)N([C@@H](C)CO)C[C@@H](C)[C@@H](CN(C)Cc1ccc3c(c1)OCO3)OCCCC[C@@H](C)O2,-72,2,55,nt,nt,nt,nt
Cc1ccc(-c2ccc3c(c2)O[C@@H](CN(C)Cc2ccccn2)[C@H](C)CN([C@H](C)CO)S3(=O)=O)cc1,-52,2,93,nt,nt,nt,nt
COc1ccc(S(=O)(=O)N(C)C[C@H]2OCCCC[C@H](C)Oc3ccc(NC(=O)Nc4ccc5c(c4)OCO5)cc3C(=O)N([C@H](C)CO)C[C@H]2C)cc1,?,2,42,nt,nt,nt,nt
C[C@@H]1CN([C@H](C)CO)C(=O)Cc2cc(NC(=O)C3CCCCC3)ccc2O[C@@H]1CN(C)Cc1ccc2c(c1)OCO2,-17,-9,29,nt,nt,nt,nt
CO[C@@H]1CN(C)C(=O)c2ccc(NC(=O)c3ccc4c(c3)OCO4)cc2OC[C@@H](C)N(CCC(F)(F)F)C[C@@H]1C,-44,nt,10,nt,nt,nt,nt
COc1ccc(-c2ccc([C@H]3[C@@H](CO)N4CCCCN(C(=O)c5ccc6c(c5)OCO6)C[C@H]34)cc2)cc1,-33,15,101*,104*,66,49*,104*
COc1ccc(S(=O)(=O)N(C)C[C@H]2OCCCC[C@@H](C)Oc3ccc(N(C)C)cc3C(=O)N([C@H](C)CO)C[C@H]2C)cc1,-12,-1,117*,57,-10,25,21
O=C(C[C@@H]1CC[C@H]2[C@@H](COC[C@@H](O)CN2Cc2cc(F)cc(F)c2)O1)NC1CCC1,-1,-2,13,nt,nt,nt,nt
COc1ccc(-c2ccc([C@@H]3[C@@H](CO)N4CCCCN(C(=O)c5ccc6c(c5)OCO6)C[C@@H]34)cc2)cc1,-76,1,115*,98*,39,2,43*
Cc1noc(C)c1NC(=O)N(C)C[C@@H]1Oc2ccc(NC(=O)NC(C)C)cc2CC(=O)N([C@@H](C)CO)C[C@H]1C,6,-10,18,nt,nt,nt,nt
O=C(C[C@H]1CC[C@@H](NC(=O)c2ccncc2)[C@@H](CO)O1)Nc1ccc(-c2ccccc2)cc1,4,-11,nt,nt,nt,nt,nt
C[C@@H]1CN([C@H](C)CO)C(=O)Cc2cc(NC(=O)CCCCCC(=O)Nc3ccccc3N)ccc2O[C@@H]1CN(C)Cc1ccc(-c2ccccc2)cc1,-44,4,75,nt,nt,nt,nt
SMILES,Pf Dd2 growth,C diff HTS,T cruzi growth-1,T cruzi growth-2,T cruzi growth-3,3T3 cytotox,NIH3T3 tox 2
CN1C(=O)c2cc(NC(=O)c3cccc(F)c3)ccc2OC[C@@H]2O[C@H](CC(=O)NCc3ccccc3)CC[C@H]21,-33,2,-17,nt,nt,nt,nt
COc1cccc(CN2CCCCN3[C@H](CO)[C@H](c4ccc(-c5cccc(C#N)c5)cc4)[C@@H]3C2)c1,-64,28,111*,108*,101*,11,102*
CCN1[C@H](C(=O)OC)[C@@H](CO)[C@@H]2Cn3c(ccc(-c4cccc(C(=O)N(C)C)c4)c3=O)[C@@H]21,-19,4,96*,-38,-44,-12,-14
C[C@@H]1CN([C@@H](C)CO)C(=O)c2cc(-c3ccc(F)cc3)cnc2O[C@H]1CN(C)Cc1ccc(F)cc1,-46,12,42,nt,nt,nt,nt
C[C@@H]1CN([C@H](C)CO)C(=O)c2cc(NC(=O)Nc3ccc4c(c3)OCO4)ccc2O[C@H]1CN(C)Cc1ccc(C(F)(F)F)cc1,18,-5,-42,nt,nt,nt,nt
C[C@@H]1CN([C@H](C)CO)C(=O)c2cccc(NC(=O)c3cnccn3)c2O[C@@H]1CN(C)Cc1ccc(C(=O)O)cc1,4,1,-12,nt,nt,nt,nt
C[C@@H]1CN([C@@H](C)CO)C(=O)c2cc(/C=C/c3ccccc3)cnc2O[C@@H]1CN(C)Cc1ccccc1F,-14,5,108*,114*,80,32,56*
C[C@@H]1CN([C@H](C)CO)S(=O)(=O)c2ccc(C#CC3(O)CCCC3)cc2O[C@@H]1CN(C)C(=O)c1ccccc1,-17,-3,-26,nt,nt,nt,nt
COc1ccc(S(=O)(=O)Nc2cccc3c2O[C@H](CN(C)Cc2ccc(C(=O)O)cc2)[C@@H](C)CN([C@H](C)CO)C3=O)cc1,10,-1,-18,nt,nt,nt,nt
N#C[C@H]1[C@H](c2ccccc2-c2ccc(F)cc2)[C@@H](CO)N1C(=O)Cc1cccnc1,8,-2,nt,nt,nt,nt,nt
COc1ccc(-c2ccc([C@H]3[C@H]4CN(CC5CCOCC5)CCCCN4[C@H]3CO)cc2)cc1,-22,-8,-2,nt,nt,nt,nt
